# This is one part of a sample in which hits are shown more often than they occur.
# DUX4 txn inh = inhibitors of DUX4-driven ZSCAN4 reporter expression, primary screen, 293T cells, Gaussia and Italica luciferase; 293T-iDUX4 ZSCAN4-Gaussia luciferase reporter, 24 h; active compounds read low; activity change, negative = inhibition, % (no concentration beside the values); 0.8% of 37,000 active;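 active = mean inhibition of at least 10% in the main channel, exceeding the control channel by a set limit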
# Numbers stand for hits; . = inactive; ! = repeats disagree.
SMILES,DUX4 txn inh
CO[C@H]1CN(C)C(=O)c2cc(NC(=O)C3CC3)ccc2OC[C@H](C)N(CC2CC2)C[C@@H]1C,.
N#Cc1ccc(-c2ccc([C@H]3[C@H]4CN(C(=O)Nc5ccc(F)cc5)CCCCN4[C@H]3CO)cc2)cc1,.
CN(C)C(=O)c1ccc(-c2ccc(C3[C@@H]4CN(Cc5cccnc5)C[C@H]3N4)cc2)cc1 (stereo partly drawn),.
COc1ccccc1C#Cc1ccc([C@@H]2[C@H]3CN(CCC(F)(F)F)CCCCN3[C@H]2CO)cc1,-30
O=S(=O)(Cc1ccccc1)N1CCCCN2[C@@H](CO)[C@@H](c3ccc(-c4cccnc4)cc3)[C@@H]2C1,.
O=C(C1CC1)N1CCCCN2[C@H](CO)[C@@H](c3ccc(-c4cccc(F)c4)cc3)[C@@H]2C1,-23
COc1cc(CN2CC3(CCN(C(=O)NC(C)C)CC3)c3c(n(C)c4cc(OC)ccc34)[C@@H]2CO)cc(OC)c1,.
CC(=O)N1CC(=O)N2[C@H](CO)[C@H](c3ccc(C#Cc4cccnc4)cc3)[C@H]2C1,-20.3
CC(=O)N1CCCCN2[C@@H](CO)[C@H](c3ccc(C#Cc4ccccc4F)cc3)[C@@H]2C1,.
CCC(=O)N1C[C@H](C)[C@H](OC)CN(C)C(=O)c2cc(NC(=O)NC3CCCC3)ccc2OC[C@@H]1C,.
CO[C@H]1CN(C)C(=O)c2ccc(NC(=O)C3CC3)cc2OC[C@H](C)N(Cc2cncnc2)C[C@@H]1C,.
N#Cc1ccc(-c2ccc([C@H]3[C@H]4CN(C(=O)Cc5ccccc5)CC(=O)N4[C@H]3CO)cc2)cc1,.
COc1cc(CN2C[C@@H]3N[C@H](C2)C3c2ccc(-c3cncnc3)cc2)cc(OC)c1 (stereo partly drawn),.
N#C[C@H]1[C@@H](c2ccc(-c3cccnc3)cc2)[C@@H](CO)N1C(=O)Nc1ccc(F)cc1,.
O=S(=O)(Cc1ccccc1)N1CCCCN2[C@H](CO)[C@H](c3ccc(-c4ccc(F)cc4)cc3)[C@@H]2C1,.
O=C(c1ccccc1)N1CC[C@@H]2[C@H]1c1cc(C#Cc3cccc(F)c3)ccc1N[C@@H]2CO,.
CC(C)CC#Cc1ccc([C@H]2[C@H](CO)N3CCCCN(S(=O)(=O)Cc4ccccc4)C[C@@H]23)cc1,.
COc1cccc(NC(=O)N2C[C@H](O)COC[C@H]3O[C@H](CC(=O)NCCCN4CCOCC4)CC[C@@H]32)c1,.
COc1ccccc1CN1[C@@H]2CNC[C@H]1C2c1ccc(-c2ccncc2)cc1 (stereo partly drawn),.
COc1cccc(C#Cc2ccc3c(c2)[C@@H]2[C@@H](CCN2C(=O)c2ccc(F)cc2)[C@@H](CO)N3)c1,.
Cc1noc(C)c1S(=O)(=O)Nc1ccc2c(c1)C(=O)N([C@@H](C)CO)C[C@@H](C)[C@H](CN(C)C(=O)CCC(F)(F)F)OCCCC[C@H](C)O2,.
CC(C)(O)C#Cc1ccc([C@H]2[C@@H](CO)N3CCCCN(C(=O)c4ccc(F)cc4)C[C@@H]23)cc1,.
COc1ccc(S(=O)(=O)N(C)C[C@@H]2Oc3c(NC(=O)C4CCOCC4)cccc3C(=O)N([C@H](C)CO)C[C@H]2C)cc1,.
CN1C(=O)c2cc(NC(=O)Cc3cccs3)ccc2OC[C@@H]2O[C@@H](CC(=O)NCCc3ccncc3)CC[C@@H]21,.
C[C@@H](NC(=O)C[C@H]1CC[C@H](NC(=O)Cc2ccccn2)[C@H](CO)O1)c1ccccc1,.
SMILES,DUX4 txn inh
OC[C@@H]1[C@@H](c2ccc(-c3cccc(F)c3)cc2)[C@H]2CN(CCC(F)(F)F)CCCCN12,-35
C[C@@H](NC(=O)[C@H]1[C@H](CO)[C@H]2Cn3c(cccc3=O)[C@H]2N1CC1CCCCC1)c1ccccc1,.
O=C(NCc1ccccn1)[C@H]1[C@H](CO)[C@H]2Cn3c(cccc3=O)[C@@H]1N2CC1CCCC1,.
O=C(C[C@H]1C[C@H]2c3cc(NC(=O)Cc4ccncc4)ccc3O[C@H]2[C@@H](CO)O1)NCCc1ccccc1,.
CN1CCN(C(=O)C[C@@H]2C=C[C@@H](NC(=O)Nc3ccccc3F)[C@H](CO)O2)CC1,.
O=C(C[C@@H]1C[C@H]2c3cc(NC(=O)CC4CC4)ccc3O[C@H]2[C@@H](CO)O1)NCc1cc(F)ccc1F,.
C[C@H]1CN([C@@H](C)CO)C(=O)c2ccccc2-c2ccccc2CO[C@@H]1CN(C)Cc1ccc(Cl)c(Cl)c1,-41.6
OC[C@@H]1[C@H](c2ccc(-c3cccc(F)c3)cc2)[C@@H]2CN(Cc3cncnc3)CCCCN12,.
Cc1ccccc1S(=O)(=O)N1CCCCN2[C@H](CO)[C@@H](c3ccc(-c4cccc(F)c4)cc3)[C@@H]2C1,-20
CN1C(=O)c2cc(NC(=O)c3cccc(F)c3)ccc2OC[C@@H]2O[C@@H](CC(=O)NC3CCC3)CC[C@H]21,.
C/C=C/c1ccc([C@H]2[C@@H](CO)N(C(C)=O)C23CN(C(=O)c2ccc(F)cc2)C3)cc1,.
COc1ccccc1-c1ccc([C@H]2[C@@H](CO)N3CCCCN(C(=O)NC4CCCC4)C[C@H]23)cc1,-23.0
C[C@H](CO)N1C[C@H](C)[C@H](CN(C)C(=O)Cc2ccccc2)OCCCC[C@H](C)Oc2ccc(NC(=O)Nc3ccc(C(F)(F)F)cc3)cc2C1=O,.
CC=Cc1ccc2n(c1=O)C[C@H]1N[C@@H]2[C@@H](C(=O)NCc2ccc3c(c2)OCO3)[C@@H]1CO (mixture of isomers),.
Cc1ccccc1-c1ccc([C@@H]2[C@@H](CO)N3C(=O)CN(S(C)(=O)=O)C[C@@H]23)cc1,.
CC(=O)N1CC(=O)N2[C@@H](CO)[C@H](c3ccc(C#Cc4cccnc4)cc3)[C@@H]2C1,.
O=C(CN1CCOCC1)N1CCCCN2[C@H](CO)[C@@H](c3ccc(C#Cc4ccccc4F)cc3)[C@H]2C1,.
Cc1cccc(S(=O)(=O)N2CCCCN3[C@H](CO)[C@H](c4ccc(-c5ccncc5)cc4)[C@H]3C2)c1,.
COc1ccc2c3c(n(C)c2c1)[C@@H](CO)N(C(=O)c1ccccc1)CC31CN(C(C)=O)C1,.
CN(C)C(=O)c1ccc(-c2ccc([C@H]3[C@H]4CN(CCC(F)(F)F)CCCCN4[C@H]3CO)cc2)cc1,.
CC(C)(C)[S@@](=O)N1Cc2cc(C(=O)NCCc3ccncc3)nc(-c3cccc(-c4ccccc4)c3)c2[C@H]1CCO,.
COc1ccccc1S(=O)(=O)N1C[C@@H]2N[C@H](C1)C2c1ccc(-c2ccccc2C)cc1 (stereo partly drawn),-42.1!
CO[C@H]1CN(C)C(=O)c2ccc(NC(=O)C3CCC3)cc2OC[C@H](C)N(C(=O)CN(C)C)C[C@H]1C,.
C[C@H](CO)N1C[C@H](C)[C@@H](CN(C)S(=O)(=O)c2cccc(F)c2)OCc2ccccc2-c2ccccc2C1=O,.
COc1ccc(C#Cc2ccc3c(c2)[C@@H]2[C@@H](CCN2C(C)=O)[C@@H](CO)N3)cc1,.
Cn1cnc(S(=O)(=O)N2CCCCN3[C@H](CO)[C@H](c4ccc(-c5cccc(F)c5)cc4)[C@@H]3C2)c1,.
CC(C)CC#Cc1ccc([C@H]2[C@H](CO)N3C(=O)CN(C(=O)c4cccc(F)c4)C[C@@H]23)cc1,-38
